Experimental findings from PubChem BioAssay AID1049 (The Scripps Research Institute Molecular Screening Center, 2008) are described below.

In all, about 200,000 compounds went through this assay and about 780 (0.39%) were called active. Many of the other results were omitted from the sample, so actives are more common in it than they were. Values without a mark were called inactive. Cut-off read from the data, not from the text of the source: active = TR-FRET ratio above about 2000; inactive = the rest.

This assay can be described thus: TR-FRET signal artefacts, primary screen, artefact control for PPARgamma SRC-2 agonist project, biochemical (AID 1049). As to conditions: TR-FRET artefact counter-screen; at 8 µM; hits give high values. (TR-FRET usually uses a lanthanide donor and a delayed reading to cut background.)
Turning to `COc1cc(-n2c(=S)[nH]c3ccc(C)cc3c2=O)c(Cl)cc1Cl`, the TR-FRET ratio was 2140 (active).

For the molecule `O=c1c2ccccc2nc(-c2ccccc2)n1-c1ccccn1`, the TR-FRET ratio is 1550.

For `CN(C)c1nc(N(C)C)nc(N(C#N)CCCl)n1`, the TR-FRET ratio was 1800. For `OC1/C(=C/c2ccc(C(F)(F)F)cc2)N2CCC1CC2` (stereo not given), the TR-FRET ratio is 1710. Turning to `CSC1=NP(=S)(SC)N(C)c2nc3n(c21)CCC3` (stereo not given), the TR-FRET ratio is 3350 (active). The same measure for `CCCn1c(C(=O)c2ccccc2OC)nc2ccccc21`: 1400. The same measure for `Cc1cccc(-n2c(O)c(C=NC34CN5CN(CN(C5)C3)C4)c(=O)[nH]c2=O)c1`: 1640; for `O=C(COC(=O)Cc1ccccc1)Nc1ccc(F)cc1`: 1600; for `O=c1[nH]c(=O)n(-c2ccccc2)c(O)c1C=NC12CN3CN(CN(C3)C1)C2`: 1500. The same measure for `Cc1ccc(C)c(NC2=NCCCS2)c1`: 1500.
